# Measured values as given in PubChem BioAssay (Tox21).
# Inconclusive results are not listed. Activity calls are given as the source filed them. Unless noted, calls come from the whole dose curve; as a rule, active = well fitted cell-killing curve with a large enough effect in the repeat runs (not every such curve was filed as active); inconclusive = weak or mixed curves, or effect the other way; inactive = no such curve, though single readings can be large or run the other way.
# Target: Nuclear receptor subfamily 1 group I member 3 (Homo sapiens) (UniProt Q14994)
# Assay: qHTS assay to identify small molecule agonists of the constitutive androstane receptor (CAR) signaling pathway (AID 1224839; active = well fitted activation curve with a large enough effect in the repeat runs; note: nearly all actives have a fitted effect of over 15% in size;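 for activation: HepG2 cells stably carrying human CAR and a CYP2B6 luciferase reporter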)
# Settings: HepG2 hCAR CYP2B6-luciferase, agonist mode, 24 h; series mostly up to 92.4 µM; activation: at the top concentration
# Method in brief: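 HepG2 cells stably expressing hCAR and a CYP2B6-2.2kb luciferase reporter were treated with compounds at 15 concentrations plus 0.75 uM PK11195 (final) for 24 h at 37 C; luminescence was read after ONE-Glo addition.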
# % is set by controls: 0 for no effect and ±100 for the full control effect; potency is the fitted concentration of half-maximal effect.
# Chain of Nuclear receptor subfamily 1 group I member 3 (Homo sapiens) (Q14994 whole entry, looked up): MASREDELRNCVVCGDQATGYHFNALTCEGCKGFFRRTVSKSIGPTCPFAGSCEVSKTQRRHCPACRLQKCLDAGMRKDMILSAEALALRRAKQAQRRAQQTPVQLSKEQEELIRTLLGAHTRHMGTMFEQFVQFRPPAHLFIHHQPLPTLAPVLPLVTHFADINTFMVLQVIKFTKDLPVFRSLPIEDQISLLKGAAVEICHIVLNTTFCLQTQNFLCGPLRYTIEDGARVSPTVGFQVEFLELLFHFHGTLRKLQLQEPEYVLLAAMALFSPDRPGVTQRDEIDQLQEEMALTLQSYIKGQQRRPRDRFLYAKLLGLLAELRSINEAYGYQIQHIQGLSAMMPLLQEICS
Compound,Potency,activation
CCC(=O)OC/C=C/c1ccccc1,inactive,–
CN1CCN(c2c(F)cc3c(=O)c(C(=O)O)cn4c3c2OCN4C)CC1,–,-1.52% [at 19 µM] (inactive)
Cc1cc(O)c(C(C)C)cc1Cl,inactive,–
O=C(CCCCCCC(=O)Nc1ccccc1)NO,–,-12.7% [at 42.5 µM] (inactive)
CCOC(=O)c1ccccc1OC,–,0.736% (inactive)
O=C(O)c1ccccc1NCCc1ccccc1,26.6 µM (active),–
CCOC(=N)CC(=O)OCC,–,1.93% (inactive)
CC[C@@H]([C@H](C)O)n1ncn(-c2ccc(N3CCN(c4ccc(OC[C@@H]5CO[C@@](Cn6cncn6)(c6ccc(F)cc6F)C5)cc4)CC3)cc2)c1=O,–,7.28% [at 42.5 µM] (inactive)
CCC(C)(C)C1CCC(O)CC1 (configuration not stated),–,-2.89% (inactive)
O=C(O)c1cccc(O)c1,–,-1.86% (inactive)
O=C1OCCN1/N=C/c1ccc([N+](=O)[O-])o1,–,9% [at 42.5 µM] (inactive)
CC(C)C(=O)O,–,-3.38% (inactive)
C[C@@H]1C[C@H]2[C@@H]3CCC4=CC(=O)C=C[C@]4(C)[C@@]3(F)[C@@H](O)C[C@]2(C)[C@H]1C(=O)CO,–,2.77% [at 42.5 µM] (inactive)
CC1(C)C2=CCCC(C)(C)[C@]23CC[C@H]1C3,–,10.6% (inactive)
CNC(=S)NC,–,-4.27% (inactive)
Cc1cc(C(=C2C=CC(=Nc3ccc(S(=O)(=O)O)cc3S(=O)(=O)O)C=C2)c2ccc(Nc3ccc(S(=O)(=O)O)cc3)cc2)ccc1N,–,0.0896% [at 42.5 µM] (inactive)
COc1cc2c(N3CCN(C(=O)Nc4ccc(OC(C)C)cc4)CC3)ncnc2cc1OCCCN1CCCCC1,–,-11.1% [at 42.5 µM] (inactive)
COC(=O)[C@@H]1CC2=CC(=O)CC[C@]2(C)[C@@]23O[C@@H]2C[C@@]2(C)[C@@H](CC[C@@]24CCC(=O)O4)[C@H]13,–,0.0324% [at 42.5 µM] (inactive)
CCCCN(CCCC)CCCOC(=O)c1ccc(N)cc1,26.6 µM (active),–
C=CC(C)(O)CCCC(C)CCCC(C)CCCC(C)C (configuration not stated),–,0.952% (inactive)
CCN(Cc1cccc(S(=O)(=O)O)c1)c1ccc(C(=C2C=CC(=[N+](CC)Cc3cccc(S(=O)(=O)[O-])c3)C=C2)c2ccccc2)cc1,–,0.394% [at 42.5 µM] (inactive)
COCc1c(C(C)C)nc(C(C)C)c(/C=C/[C@@H](O)C[C@@H](O)CC(=O)O)c1-c1ccc(F)cc1,inactive,–
CCCCCCOC(=O)CCCCCCCC(=O)OCCCCCC,–,0.768% (inactive)
NC(=O)Nc1ccc(Cl)c(Cl)c1,–,-1.79% (inactive)

# System: not listed separately
# Assay: qHTS assay to identify small molecule antagonists of the estrogen related receptor signaling pathway with the pleiotropic PPARgamma coactivator (PGC) from Tox21 10K library - cell viability counter screen (AID 1224840); note: nearly all actives have a fitted effect of over 40% in size
# Settings: PGC/ERR reporter cells viability, CellTiter-Fluor, 17.5 h; series mostly up to 92.4 µM; viability change, negative = cytotoxic: at the top concentration
# Method in brief: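 Counter-screen for cytotoxicity: after 17.5 h compound exposure at 37 C, CellTiter-Fluor reagent added to PGC/ERR cells for 30 min and fluorescence read. Cells were seeded at 2,000 per well 6 h before dosing.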
Compound,"viability change, negative = cytotoxic",Potency
CC(C)(O)c1ccccc1CC[C@@H](SCC1(CC(=O)O)CC1)c1cccc(/C=C/c2ccc3ccc(Cl)cc3n2)c1,8.07% [at 42.5 µM] (inactive),–
CCC(=O)OC/C=C/c1ccccc1,–,inactive
O=C(CS)OCCOC(=O)CS,1% (inactive),–
CN1CCN(c2c(F)cc3c(=O)c(C(=O)O)cn4c3c2OCN4C)CC1,9.28% [at 19 µM] (inactive),–
Cc1cc(O)c(C(C)C)cc1Cl,–,inactive
O=C(C(=O)c1ccccc1)c1ccccc1,6.97% (inactive),–
O=C(CCC1CCN(Cc2ccccc2)CC1)c1ccc2c(c1)NCCCC2,-12.3% [at 42.5 µM] (inactive),–
O=C(CCCCCCC(=O)Nc1ccccc1)NO,-10.5% [at 42.5 µM] (inactive),–
CCOC(=O)c1ccccc1OC,12.9% (inactive),–
CC(C)CCCC(=O)O,4.51% (inactive),–
CCC(C(=O)OCCOCCN(CC)CC)c1ccccc1 (configuration not stated),-1.27% [at 42.5 µM] (inactive),–
CCCCC(=O)O[C@]1(C(=O)CO)CC[C@H]2[C@@H]3CCC4=CC(=O)CC[C@]4(C)[C@H]3[C@@H](O)C[C@@]21C,-2.72% [at 42.5 µM] (inactive),–
O=C(O)c1ccccc1NCCc1ccccc1,0.402% [at 42.5 µM] (inactive),–
CCOC(=N)CC(=O)OCC,-0.748% (inactive),–
COc1cc2[nH]c(=O)[nH]c(=O)c2cc1OC,6.9% [at 42.5 µM] (inactive),–
CCC(C)(C)C1CCC(O)CC1 (configuration not stated),-6.83% (inactive),–
CCC(C)(O)CCC=C(C)C (configuration not stated),4.9% (inactive),–
Cc1nc2ccccn2c(=O)c1CCN1CCC(C(=O)c2ccc(F)cc2)CC1,-11.2% [at 42.5 µM] (inactive),–
O=C(O)c1cccc(O)c1,7.9% (inactive),–

Compound,"viability change, negative = cytotoxic",Potency
O=C1OCCN1/N=C/c1ccc([N+](=O)[O-])o1,-1.14% [at 42.5 µM] (inactive),–
CC(C)C(OC(=O)c1ccccc1)C(C)(C)COC(=O)c1ccccc1 (configuration not stated),-0.571% (inactive),–
CC(C)C(=O)O,4.92% (inactive),–
CC(C)CCCCCCOC(=O)CCCCC(=O)OCCCCCCC(C)C,4.58% (inactive),–
C[C@@H]1C[C@H]2[C@@H]3CCC4=CC(=O)C=C[C@]4(C)[C@@]3(F)[C@@H](O)C[C@]2(C)[C@H]1C(=O)CO,-1.77% [at 42.5 µM] (inactive),–
CC1(C)C2=CCCC(C)(C)[C@]23CC[C@H]1C3,-5.7% (inactive),–
CNC(=S)NC,-20.5% (inactive),–
CCCCC/C(=C\c1ccccc1)CO,-4.85% (inactive),–
Cc1cc(C(=C2C=CC(=Nc3ccc(S(=O)(=O)O)cc3S(=O)(=O)O)C=C2)c2ccc(Nc3ccc(S(=O)(=O)O)cc3)cc2)ccc1N,-10.3% [at 42.5 µM] (inactive),–
CC(N)CN (configuration not stated),3.36% (inactive),–
COc1cc2c(N3CCN(C(=O)Nc4ccc(OC(C)C)cc4)CC3)ncnc2cc1OCCCN1CCCCC1,–,29.8 µM (active)
Nc1nc(Cl)nc2c1ncn2[C@@H]1O[C@H](CO)[C@@H](O)[C@@H]1F,1.54% [at 42.5 µM] (inactive),–
COC(=O)[C@@H]1CC2=CC(=O)CC[C@]2(C)[C@@]23O[C@@H]2C[C@@]2(C)[C@@H](CC[C@@]24CCC(=O)O4)[C@H]13,13.7% [at 42.5 µM] (inactive),–
CCCCN(CCCC)CCCOC(=O)c1ccc(N)cc1,5.52% [at 42.5 µM] (inactive),–
C=CC(C)(O)CCCC(C)CCCC(C)CCCC(C)C (configuration not stated),6.02% (inactive),–
CCN(Cc1cccc(S(=O)(=O)O)c1)c1ccc(C(=C2C=CC(=[N+](CC)Cc3cccc(S(=O)(=O)[O-])c3)C=C2)c2ccccc2)cc1,-5.59% [at 42.5 µM] (inactive),–
COCc1c(C(C)C)nc(C(C)C)c(/C=C/[C@@H](O)C[C@@H](O)CC(=O)O)c1-c1ccc(F)cc1,–,inactive
CCCCCCOC(=O)CCCCCCCC(=O)OCCCCCC,7.58% (inactive),–
NC(=O)Nc1ccc(Cl)c(Cl)c1,-4.54% (inactive),–
